Experimental data as given in the supplement of paper PMC10849652.
The full data set covers some 7,900 targets. This sample favours those with a hit. About 0.6% of all pairs of compound and target were hits. Values without a mark were called inactive.

Columns and labels:
Assay in all cases: log2 fold change, soluble protein after heating vs DMSO (PISA); higher = thermal stabilisation; K562 cells, 10 uM, 30 min; active = over 0.2 and 3.5 SD of the protein, either way, in both replicates (recomputed)
[1] = compound: CS(=O)(=O)c1ccc(-c2cnc(N)c(C(=O)Nc3ccccc3)n2)cc1
Method in brief: (§1)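 Soluble protein was defined as the supernatant after 21,000xg for 90 min. It came from K562 cells at 2×10^6 cells/mL given 10 μM compound for 30 min, heated in aliquots for 3 min across 48°C-58°C, pooled, and extracted in PBS with 0.5% NP-40 at 4°C, and was quantified by TMTpro 16plex LC-MS/MS with equalised channel sums. Thermal stability against control samples, from duplicates, is reported as log2 fold change.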

crizotinib = compound: C[C@@H](Oc1cc(-c2cnn(C3CCNCC3)c2)cnc1N)c1c(Cl)ccc(F)c1Cl [crizotinib]
Method in brief: as §1

[2] = compound: C[C@@H]1COCCN1C2=NC(=NC(=C2)C3(CC3)S(=O)(=O)C)C4=C5C=CNC5=CC=C4
Method in brief: as §1

[3] = compound: C[C@H](C1=CC=C(C=C1)C(=O)NC2=C3C=CNC3=NC=C2)N
Method in brief: as §1

duvelisib = compound: C[C@H](Nc1ncnc2nc[nH]c12)c1cc2cccc(Cl)c2c(=O)n1-c1ccccc1 [duvelisib]
Method in brief: as §1

gandotinib = compound: Cc1cc(Nc2cc(CN3CCOCC3)c3nc(C)c(Cc4ccc(Cl)cc4F)n3n2)n[nH]1 [gandotinib]
Method in brief: as §1

tozasertib = compound: Cc1cc(Nc2cc(N3CCN(C)CC3)nc(Sc3ccc(NC(=O)C4CC4)cc3)n2)n[nH]1 [tozasertib]
Method in brief: as §1

[4] = compound: Cc1cc(SCc2sc(-c3ccc(C(F)(F)F)cc3)nc2C)ccc1OCC(=O)O
Method in brief: as §1

doramapimod = compound: Cc1ccc(-n2nc(C(C)(C)C)cc2NC(=O)Nc2ccc(OCCN3CCOCC3)c3ccccc23)cc1 [doramapimod]
Method in brief: as §1

ispinesib = compound: Cc1ccc(C(=O)N(CCCN)[C@@H](c2nc3cc(Cl)ccc3c(=O)n2Cc2ccccc2)C(C)C)cc1 [ispinesib]
Method in brief: as §1

bafetinib = compound: Cc1ccc(NC(=O)c2ccc(CN3CC[C@H](N(C)C)C3)c(C(F)(F)F)c2)cc1Nc1nccc(-c2cncnc2)n1 [bafetinib]
Method in brief: as §1

[5] = compound: Cc1cccc(CC(=O)N2CCc3c2ccc(-c2cn(C)c4ncnc(N)c24)c3F)n1
Method in brief: as §1

nilotinib = compound: Cc1cn(-c2cc(NC(=O)c3ccc(C)c(Nc4nccc(-c5cccnc5)n4)c3)cc(C(F)(F)F)c2)cn1 [nilotinib]
Method in brief: as §1

[6] = compound: Cc1nc(Nc2n[nH]c3c2CN(C(=O)N[C@H](CN(C)C)c2ccccc2)C3(C)C)c2sccc2n1
Method in brief: as §1

dasatinib = compound: Cc1nc(Nc2ncc(C(=O)Nc3c(C)cccc3Cl)s2)cc(N2CCN(CCO)CC2)n1 [dasatinib]
Method in brief: as §1

[7] = compound: Cc1ncc(-c2ccnc(Nc3ccc(S(C)(=O)=O)cc3)n2)n1C(C)C
Method in brief: as §1

[8] = compound: Cn1cc(-c2ccc3c(c2)CCN3C(=O)Cc2cccc(C(F)(F)F)c2)c2c(N)ncnc21
Method in brief: as §1

[9] = compound: Cn1cc(-c2ccc3nnc(C(F)(F)c4ccc5ncccc5c4)n3n2)cn1
Method in brief: as §1

tipifarnib = compound: Cn1cncc1[C@@](N)(c1ccc(Cl)cc1)c1ccc2c(c1)c(-c1cccc(Cl)c1)cc(=O)n2C [tipifarnib]
Method in brief: as §1

mubritinib = compound: FC(F)(F)c1ccc(/C=C/c2nc(COc3ccc(CCCCn4ccnn4)cc3)co2)cc1 [mubritinib]
Method in brief: as §1

DHRS3 (UniProt O75911)
Chain of UniProt O75911 (O75911 whole entry, looked up): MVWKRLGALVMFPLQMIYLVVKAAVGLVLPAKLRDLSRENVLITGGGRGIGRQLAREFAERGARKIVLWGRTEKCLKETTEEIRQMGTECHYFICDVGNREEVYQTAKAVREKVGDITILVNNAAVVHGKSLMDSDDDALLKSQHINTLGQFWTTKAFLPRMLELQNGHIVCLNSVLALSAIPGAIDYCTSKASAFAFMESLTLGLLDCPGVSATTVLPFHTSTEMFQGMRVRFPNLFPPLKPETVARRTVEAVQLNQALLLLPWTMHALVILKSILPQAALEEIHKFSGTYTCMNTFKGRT
log2 fold change [1]: 0.083 | log2 fold change (crizotinib): 0.093 | log2 fold change [2]: 0.115 | log2 fold change [3]: 0.069 | log2 fold change (duvelisib): 0.027 | log2 fold change (gandotinib): -0.027 | log2 fold change (tozasertib): -0.089 | log2 fold change [4]: -0.049 | log2 fold change (doramapimod): -0.037 | log2 fold change (ispinesib): 0.015 | log2 fold change (bafetinib): 0.027 | log2 fold change [5]: 0.017 | log2 fold change (nilotinib): 0.101 | log2 fold change [6]: -0.031 | log2 fold change (dasatinib): 0.188 | log2 fold change [7]: -0.025 | log2 fold change [8]: 0.323 (active) | log2 fold change [9]: 0.164 | log2 fold change (tipifarnib): 0.012 | log2 fold change (mubritinib): 0.081

FAM122A (UniProt Q96E09)
Chain of UniProt Q96E09 (Q96E09 whole entry, looked up): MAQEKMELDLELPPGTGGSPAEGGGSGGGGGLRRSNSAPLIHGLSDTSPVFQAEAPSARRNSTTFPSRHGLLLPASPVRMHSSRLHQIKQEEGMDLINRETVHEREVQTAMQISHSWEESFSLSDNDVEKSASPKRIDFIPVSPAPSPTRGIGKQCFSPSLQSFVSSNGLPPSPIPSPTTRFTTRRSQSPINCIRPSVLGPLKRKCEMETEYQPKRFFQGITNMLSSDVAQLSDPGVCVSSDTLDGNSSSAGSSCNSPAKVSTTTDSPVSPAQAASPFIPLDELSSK
log2 fold change [1]: 0.077 | log2 fold change (crizotinib): -0.032 | log2 fold change [2]: -0.267 | log2 fold change [3]: -0.042 | log2 fold change (duvelisib): 0.059 | log2 fold change (gandotinib): -0.015 | log2 fold change (tozasertib): 0.038 | log2 fold change [4]: -0.015 | log2 fold change (doramapimod): 0.014 | log2 fold change (ispinesib): 0 | log2 fold change (bafetinib): -0.096 | log2 fold change [5]: -0.185 | log2 fold change (nilotinib): 0.027 | log2 fold change [6]: -0.184 | log2 fold change (dasatinib): -0.054 | log2 fold change [7]: 0.059 | log2 fold change [8]: 0.024 | log2 fold change [9]: 0.037 | log2 fold change (tipifarnib): -0.059 | log2 fold change (mubritinib): 0.009

EIF2S3 (UniProt P41091)
Chain of UniProt P41091 (P41091 whole entry, looked up): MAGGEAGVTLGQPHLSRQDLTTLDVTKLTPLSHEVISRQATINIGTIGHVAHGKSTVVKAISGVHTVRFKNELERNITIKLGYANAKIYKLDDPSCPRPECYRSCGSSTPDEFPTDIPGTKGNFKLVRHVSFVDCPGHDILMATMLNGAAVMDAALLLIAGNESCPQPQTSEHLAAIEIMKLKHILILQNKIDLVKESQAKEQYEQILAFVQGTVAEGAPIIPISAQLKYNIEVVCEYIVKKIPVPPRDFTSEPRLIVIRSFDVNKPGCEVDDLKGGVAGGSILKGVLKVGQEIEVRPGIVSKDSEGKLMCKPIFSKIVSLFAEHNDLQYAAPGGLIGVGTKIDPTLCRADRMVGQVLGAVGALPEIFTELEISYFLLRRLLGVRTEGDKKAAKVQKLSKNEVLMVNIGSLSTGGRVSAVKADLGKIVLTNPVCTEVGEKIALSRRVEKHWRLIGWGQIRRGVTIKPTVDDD
log2 fold change [1]: -0.071 | log2 fold change (crizotinib): -0.014 | log2 fold change [2]: -0.219 (active) | log2 fold change [3]: 0.053 | log2 fold change (duvelisib): -0.037 | log2 fold change (gandotinib): 0.077 | log2 fold change (tozasertib): -0.031 | log2 fold change [4]: 0.014 | log2 fold change (doramapimod): 0.038 | log2 fold change (ispinesib): -0.088 | log2 fold change (bafetinib): 0.133 | log2 fold change [5]: -0.023 | log2 fold change (nilotinib): -0.04 | log2 fold change [6]: 0.072 | log2 fold change (dasatinib): 0.043 | log2 fold change [7]: 0.014 | log2 fold change [8]: -0.081 | log2 fold change [9]: -0.052 | log2 fold change (tipifarnib): 0.019 | log2 fold change (mubritinib): -0.017

EXTL2 (UniProt Q9UBQ6)
Chain of UniProt Q9UBQ6 (Q9UBQ6 whole entry, looked up): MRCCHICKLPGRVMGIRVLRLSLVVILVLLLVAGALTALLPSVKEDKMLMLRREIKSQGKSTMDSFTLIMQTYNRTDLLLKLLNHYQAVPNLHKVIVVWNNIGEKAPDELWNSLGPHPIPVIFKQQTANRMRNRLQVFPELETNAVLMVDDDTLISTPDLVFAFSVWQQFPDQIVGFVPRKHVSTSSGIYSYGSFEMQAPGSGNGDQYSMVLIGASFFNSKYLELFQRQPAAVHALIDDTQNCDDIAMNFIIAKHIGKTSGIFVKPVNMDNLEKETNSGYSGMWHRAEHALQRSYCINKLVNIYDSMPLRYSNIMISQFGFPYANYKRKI
log2 fold change [1]: 0.132 | log2 fold change (crizotinib): 0.111 | log2 fold change [2]: 0.014 | log2 fold change [3]: -0.227 | log2 fold change (duvelisib): -0.015 | log2 fold change (gandotinib): 0.068 | log2 fold change (tozasertib): 0.141 | log2 fold change [4]: -0.046 | log2 fold change (doramapimod): -0.01 | log2 fold change (ispinesib): 0.108 | log2 fold change (bafetinib): -0.041 | log2 fold change [5]: 0.021 | log2 fold change (nilotinib): -0.02 | log2 fold change [6]: 0.006 | log2 fold change (dasatinib): -0.008 | log2 fold change [7]: -0.059 | log2 fold change [8]: -0.039 | log2 fold change [9]: -0.064 | log2 fold change (tipifarnib): 0.014 | log2 fold change (mubritinib): 0.029

EDC4 (UniProt Q6P2E9)
Chain of UniProt Q6P2E9 (Q6P2E9 whole entry, looked up): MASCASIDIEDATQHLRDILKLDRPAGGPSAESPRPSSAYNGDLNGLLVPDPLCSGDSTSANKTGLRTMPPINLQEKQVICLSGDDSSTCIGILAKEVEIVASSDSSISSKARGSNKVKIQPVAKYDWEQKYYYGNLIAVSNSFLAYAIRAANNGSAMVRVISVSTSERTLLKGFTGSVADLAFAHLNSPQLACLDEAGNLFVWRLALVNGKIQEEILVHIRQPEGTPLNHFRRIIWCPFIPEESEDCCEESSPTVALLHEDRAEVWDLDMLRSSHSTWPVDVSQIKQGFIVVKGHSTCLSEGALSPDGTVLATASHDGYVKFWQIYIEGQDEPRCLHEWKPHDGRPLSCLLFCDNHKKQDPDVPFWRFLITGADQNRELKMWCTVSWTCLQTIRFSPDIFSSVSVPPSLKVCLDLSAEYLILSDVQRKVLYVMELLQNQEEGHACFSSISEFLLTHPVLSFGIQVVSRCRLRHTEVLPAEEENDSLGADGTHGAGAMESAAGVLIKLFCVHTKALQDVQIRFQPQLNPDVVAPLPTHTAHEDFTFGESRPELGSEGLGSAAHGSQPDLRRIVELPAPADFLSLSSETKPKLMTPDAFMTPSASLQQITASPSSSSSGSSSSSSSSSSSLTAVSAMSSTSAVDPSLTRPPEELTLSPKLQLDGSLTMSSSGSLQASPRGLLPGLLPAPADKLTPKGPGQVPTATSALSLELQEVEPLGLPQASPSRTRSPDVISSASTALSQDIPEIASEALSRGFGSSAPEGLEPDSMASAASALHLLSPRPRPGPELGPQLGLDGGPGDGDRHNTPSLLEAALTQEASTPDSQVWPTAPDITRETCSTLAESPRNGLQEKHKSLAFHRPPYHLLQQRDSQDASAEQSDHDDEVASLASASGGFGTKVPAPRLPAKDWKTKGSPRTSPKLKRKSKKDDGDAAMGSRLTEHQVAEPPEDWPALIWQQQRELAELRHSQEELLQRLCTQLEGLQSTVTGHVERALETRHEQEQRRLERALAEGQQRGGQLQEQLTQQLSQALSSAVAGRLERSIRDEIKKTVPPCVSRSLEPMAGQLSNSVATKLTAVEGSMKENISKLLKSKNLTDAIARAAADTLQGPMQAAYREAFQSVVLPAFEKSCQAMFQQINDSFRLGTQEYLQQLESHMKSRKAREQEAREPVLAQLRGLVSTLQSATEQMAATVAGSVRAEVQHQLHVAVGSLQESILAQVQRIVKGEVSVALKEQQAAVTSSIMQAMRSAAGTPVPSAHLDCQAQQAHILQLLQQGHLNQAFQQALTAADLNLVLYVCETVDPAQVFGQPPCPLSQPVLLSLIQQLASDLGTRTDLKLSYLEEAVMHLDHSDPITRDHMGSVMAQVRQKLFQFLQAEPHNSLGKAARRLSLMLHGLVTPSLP
log2 fold change [1]: -0.064 | log2 fold change (crizotinib): 0.179 | log2 fold change [2]: 0.003 | log2 fold change [3]: -0.092 | log2 fold change (duvelisib): 0.003 | log2 fold change (gandotinib): -0.18 | log2 fold change (tozasertib): 0.061 | log2 fold change [4]: 0.033 | log2 fold change (doramapimod): 0.005 | log2 fold change (ispinesib): -0.031 | log2 fold change (bafetinib): 0.006 | log2 fold change [5]: 0 | log2 fold change (nilotinib): 0.013 | log2 fold change [6]: -0.077 | log2 fold change (dasatinib): -0.018 | log2 fold change [7]: -0.119 | log2 fold change [8]: -0.046 | log2 fold change [9]: -0.031 | log2 fold change (tipifarnib): -0.038 | log2 fold change (mubritinib): -0.019

DNAJC7 (UniProt Q99615)
Chain of UniProt Q99615 (Q99615 whole entry, looked up): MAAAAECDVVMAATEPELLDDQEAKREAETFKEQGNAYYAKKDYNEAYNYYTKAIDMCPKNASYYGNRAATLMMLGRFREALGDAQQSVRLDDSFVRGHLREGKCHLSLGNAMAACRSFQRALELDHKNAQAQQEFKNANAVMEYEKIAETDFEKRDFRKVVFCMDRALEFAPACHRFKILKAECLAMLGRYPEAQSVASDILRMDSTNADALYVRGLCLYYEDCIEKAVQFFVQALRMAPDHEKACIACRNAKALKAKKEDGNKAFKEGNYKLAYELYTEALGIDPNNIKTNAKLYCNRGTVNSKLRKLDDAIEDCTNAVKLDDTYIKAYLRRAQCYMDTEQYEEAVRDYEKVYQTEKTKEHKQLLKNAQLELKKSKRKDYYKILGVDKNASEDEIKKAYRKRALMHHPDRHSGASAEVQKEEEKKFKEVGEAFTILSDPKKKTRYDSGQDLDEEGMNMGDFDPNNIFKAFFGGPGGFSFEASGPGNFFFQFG
log2 fold change [1]: 0.027 | log2 fold change (crizotinib): -0.014 | log2 fold change [2]: 0.048 | log2 fold change [3]: -0.028 | log2 fold change (duvelisib): 0.019 | log2 fold change (gandotinib): -0.088 | log2 fold change (tozasertib): -0.021 | log2 fold change [4]: 0.095 | log2 fold change (doramapimod): -0.057 | log2 fold change (ispinesib): 0.001 | log2 fold change (bafetinib): -0.047 | log2 fold change [5]: 0.031 | log2 fold change (nilotinib): -0.107 | log2 fold change [6]: -0.048 | log2 fold change (dasatinib): -0.136 | log2 fold change [7]: 0.024 | log2 fold change [8]: 0.068 | log2 fold change [9]: 0.058 | log2 fold change (tipifarnib): -0.012 | log2 fold change (mubritinib): 0.037

DTNBP1 (UniProt Q96EV8)
Chain of UniProt Q96EV8 (Q96EV8 whole entry, looked up): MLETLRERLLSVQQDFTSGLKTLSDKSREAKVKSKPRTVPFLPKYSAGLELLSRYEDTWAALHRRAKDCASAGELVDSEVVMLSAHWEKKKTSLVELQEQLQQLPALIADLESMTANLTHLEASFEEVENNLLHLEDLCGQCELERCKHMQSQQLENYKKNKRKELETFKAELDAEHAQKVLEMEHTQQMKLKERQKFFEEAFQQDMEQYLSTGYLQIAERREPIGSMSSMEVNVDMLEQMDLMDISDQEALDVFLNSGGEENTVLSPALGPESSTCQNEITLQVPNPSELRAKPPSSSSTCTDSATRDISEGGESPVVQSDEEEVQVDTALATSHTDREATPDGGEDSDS
log2 fold change [1]: 0.093 | log2 fold change (crizotinib): 0 | log2 fold change [2]: 0.079 | log2 fold change [3]: -0.014 | log2 fold change (duvelisib): -0.012 | log2 fold change (gandotinib): -0.104 | log2 fold change (tozasertib): -0.034 | log2 fold change [4]: 0.022 | log2 fold change (doramapimod): -0.009 | log2 fold change (ispinesib): -0.073 | log2 fold change (bafetinib): 0.014 | log2 fold change [5]: 0.004 | log2 fold change (nilotinib): -0.047 | log2 fold change [6]: -0.027 | log2 fold change (dasatinib): 0.072 | log2 fold change [7]: 0.016 | log2 fold change [8]: 0.053 | log2 fold change [9]: 0.036 | log2 fold change (tipifarnib): -0.083 | log2 fold change (mubritinib): -0.081

EIF4A1 (UniProt P60842)
Chain of UniProt P60842 (P60842 whole entry, looked up): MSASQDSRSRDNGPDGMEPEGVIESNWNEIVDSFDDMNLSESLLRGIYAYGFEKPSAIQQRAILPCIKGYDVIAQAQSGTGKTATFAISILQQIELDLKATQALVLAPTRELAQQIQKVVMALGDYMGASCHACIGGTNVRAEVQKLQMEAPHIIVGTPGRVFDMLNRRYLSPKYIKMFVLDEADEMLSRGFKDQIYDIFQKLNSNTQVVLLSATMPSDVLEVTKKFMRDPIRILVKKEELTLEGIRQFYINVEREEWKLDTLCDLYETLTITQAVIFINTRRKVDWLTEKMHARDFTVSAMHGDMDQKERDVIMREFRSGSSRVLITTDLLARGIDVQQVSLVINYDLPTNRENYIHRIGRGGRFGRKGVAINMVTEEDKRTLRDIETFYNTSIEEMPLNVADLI
log2 fold change [1]: -0.055 | log2 fold change (crizotinib): -0.058 | log2 fold change [2]: 0.03 | log2 fold change [3]: -0.015 | log2 fold change (duvelisib): 0.007 | log2 fold change (gandotinib): -0.206 | log2 fold change (tozasertib): -0.008 | log2 fold change [4]: 0.047 | log2 fold change (doramapimod): 0.025 | log2 fold change (ispinesib): -0.11 | log2 fold change (bafetinib): 0.032 | log2 fold change [5]: 0.014 | log2 fold change (nilotinib): -0.135 | log2 fold change [6]: -0.063 | log2 fold change (dasatinib): -0.114 | log2 fold change [7]: -0.047 | log2 fold change [8]: 0.036 | log2 fold change [9]: -0.022 | log2 fold change (tipifarnib): -0.058 | log2 fold change (mubritinib): -0.08
